Source: PubChem BioAssay (National Center for Advancing Translational Sciences (NCATS))
KCNH2 3.1 block = inhibitors of human KCNH2 3.1 potassium channel isoform | U2OS KCNH2 3.1, thallium flux FluxOr; stronger effect = lower value | activity change, % (tested at about 1.8 µM) | actives 0.95% (n = 340,000) | AID 720553;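 active = maximum activity change below -70%; inconclusive = maximum activity change from -70% to -50%; inactive = maximum activity change above -50%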;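 note: thallium influx rate constant from kinetic fluorescence after stimulation buffer; % is set by controls: 0 for no effect and ±100 for the full control effect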
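Kinetic fluorescence (2 min after stimulation buffer) measures Tl+ influx through KCNH2 3.1 expressed by viral transduction in U2OS cells; the rate constant is normalized against DMSO controls serving as positive and negative references.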
KCNH2 WT inh = KCNH2 (human, wildtype) channel inhibition | U2OS, BacMam KCNH2, thallium flux FluxOr; stronger effect = lower value | actives 0.37% (n = 340,000) | activity change, % at 1.84 µM | Q12809;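 active = maximum activity change below -70%; inconclusive = maximum activity change between -70% and -50%; inactive = maximum activity change above -50%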; note: % is set by controls: 0 for no effect and ±100 for the full control effect
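U2OS cells were transduced with wild-type KCNH2 virus (2.03 x 10^8 / mL) for 4 h at room temperature, then cultured overnight at 37 C. Thallium flux was read with FluxOr dye. Rate constants were normalized to DMSO controls.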
Anesthetic bind = binds horse apoferritin like a general anesthetic. P02791. apoferritin/1-aminoanthracene competitive binding, fluorescence. Potency, µM (series often up to 77.5 µM), for inactives: at the top dose activity change, negative = displacement, actives largely listed as inhibitors. actives 0.074% (n = 350,000); note: potency is the fitted concentration of half-maximal effect; % is set by controls: 0 for no effect and ±100 for the full control effect; nearly all actives have a fitted effect of over 20% in size
Target sequence (P02791 2-175 limits assumed): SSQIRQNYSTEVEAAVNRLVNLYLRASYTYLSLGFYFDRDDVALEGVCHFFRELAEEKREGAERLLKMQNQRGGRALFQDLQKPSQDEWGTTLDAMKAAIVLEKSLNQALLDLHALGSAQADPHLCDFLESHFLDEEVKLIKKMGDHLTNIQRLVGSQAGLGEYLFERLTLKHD
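Probe: 1-aminoanthracene (50% saturated, PBS). Protein: horse-spleen apoferritin, 10 uM. Incubation: 10 min, room temperature. Detection: 380 nm excitation, 535 nm emission. Analysis: normalized response, four-parameter Hill.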
mIDH1 inhibitor = blocks human mutant IDH1 R132H enzyme; Potency, µM (series often up to 76.6 µM), inactives show at the top dose activity change, negative = inhibition, usual class: inhibitors; AID 602179; IDH1-R132H enzyme, NADPH consumption, diaphorase/resazurin fluorescence; O75874; actives 0.093% (n = 390,000); note: potency is the fitted concentration of half-maximal effect; % is set by controls: 0 for no effect and ±100 for the full control effect; nearly all actives have a fitted effect of over 65% in size
Target sequence (O75874 whole entry R132H, stated change not applied): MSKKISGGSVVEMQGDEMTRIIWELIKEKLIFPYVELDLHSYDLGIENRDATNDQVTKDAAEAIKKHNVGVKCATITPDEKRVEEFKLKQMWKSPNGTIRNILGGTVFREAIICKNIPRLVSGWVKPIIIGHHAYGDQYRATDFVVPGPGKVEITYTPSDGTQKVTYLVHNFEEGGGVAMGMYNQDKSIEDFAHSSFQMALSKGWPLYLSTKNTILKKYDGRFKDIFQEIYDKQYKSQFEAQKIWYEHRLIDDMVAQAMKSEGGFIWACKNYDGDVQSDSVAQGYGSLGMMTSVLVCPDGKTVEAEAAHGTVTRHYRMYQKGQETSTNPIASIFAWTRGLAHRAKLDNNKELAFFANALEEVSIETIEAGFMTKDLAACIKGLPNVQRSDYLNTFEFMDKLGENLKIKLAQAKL
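IDH1-R132H (0.5 ug/mL dispensed) in pH 7.5 Tris buffer was preincubated 30 min with compound, then given a substrate mix of 0.016 mM NADPH and 2 mM alpha-KG for 80 min at room temperature; remaining NADPH was read by diaphorase/resazurin fluorescence.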
S-ASM inh = blocks human secretory acid sphingomyelinase; placental ASM, HMU-PC fluorogenic substrate, 60 min; P17405; Potency, µM (doses to about 57.5 µM), for the others: top-dose activity change, negative = inhibition, actives largely listed as inhibitors; actives 0.006% (n = 340,000); note: potency is the fitted concentration of half-maximal effect
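Human placenta-derived ASM preincubated with compound 10 min at room temperature, then reacted with 9 uM (final) fluorogenic HMU-PC substrate for 60 min at 37 C. Stop solution raises pH to 10; fluorescence read at Ex 386/Em 447 nm.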
IDH1 autofl = interferes with resorufin fluorescence in IDH1 counter-screen | shares compounds with mIDH1 inhibitor | Resorufin detection reagent fluorescence interference, cell-free | inhibition of signal, % at 51.2 µM | 750 tested, under 10 active;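 note: 0% = wells with normal resorufin and full inhibition = wells lacking resorufin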
IDH1 WT = selectivity of mutant IDH1 inhibitors: human wild-type IDH1; shares compounds with mIDH1 inhibitor; Potency, µM (series often up to 115 µM), for inactives: at the top dose activity change, negative = inhibition, hits mostly inhibitors; actives 9% (n = 750); WT IDH1 enzyme, NADPH diaphorase/resazurin fluorescence;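 note: potency is the fitted concentration of half-maximal effect; 0% = full WT IDH1 enzyme control and full inhibition = no enzyme wells; nearly all actives have a fitted effect of over 55% in size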
Target sequence (O75874 whole entry, looked up): as the sequence (O75874 whole entry R132H, stated change not applied) above, with H132R counted along it
IDH1 R132H conf = mutant IDH1 (human) inhibition, confirmed; shares compounds with mIDH1 inhibitor; IDH1 R132H enzyme, NADPH diaphorase/resazurin fluorescence; Potency, µM (highest dose often 76.6 µM), without a hit: at the highest dose activity change, negative = inhibition, most hits filed as inhibitors; actives 83% (n = 750); note: potency is the fitted concentration of half-maximal effect; nearly all actives have a fitted effect of over 50% in size
* hit, by the source's call; i = inactive; ? = inconclusive; / = no result shown. Only some compounds are listed: those with a hit (about 1.2% of all), similar ones and a draw of the others. Unless noted, calls come from the whole dose curve; as a rule, active = well fitted curve in the direction sought with a large enough effect; inconclusive = small, poorly fitted or top-dose-only effect, or another doubt; inactive = no such curve, though single readings can be large; an effect the other way counts as inactive or inconclusive.

SMILES	KCNH2 3.1 block	KCNH2 WT inh	Anesthetic bind	mIDH1 inhibitor	S-ASM inh	IDH1 autofl	IDH1 WT	IDH1 R132H conf
COc1cccc(Cn2c(=O)n(-c3cccc(Cl)c3)c(=O)c3c4c(sc32)CN(C(C)=O)CC4)c1	/	/	?	?	/	0	14µM*	14µM*
O=C(O)Cc1cccc(OCCCN(Cc2cccc(C(F)(F)F)c2Cl)CC(c2ccccc2)c2ccccc2)c1	/	/	5%	/	/	/	/	/
CCn1cc(S(=O)(=O)c2ccccc2)c(=O)c2cc(F)c(N3CCCCCC3)cc21	/	/	77%	?	/	2	5%	20µM*
CC1(C)CC(=O)C2=C(C1)NC1=C(C(=O)c3ccccc31)C2c1ccccc1 (centres undefined)	4	-5	?	-1%	-26%	/	/	/
COc1cc(OC)c(OC)cc1CN1CCN(C(=O)CC(C)C)CC1	1	-8	5%	0%	7%	/	/	/
NC(=O)CSc1nc2c(c(=O)n1-c1ccccc1)C1(CCCCC1)Cc1ccccc1-2	-2	10	1%	52µM*	-8%	-2	0%	25µM*
COc1ccc(-n2c(=O)c3c4c(sc3n(Cc3cc(C)ccc3C)c2=O)CN(C(C)=O)CC4)c(OC)c1	/	/	49%	?	/	1	?	14µM*
Cn1ncc([N+](=O)[O-])c1C(=O)Nc1ccc(-c2nc3ccccc3[nH]2)cc1	-4	-9	-17%	3%	-5%	/	/	/
CC(C)c1ccc(NC(=O)C(c2ccccc2)N(Cc2ccco2)C(=O)CC2NC(=O)NC2=O)cc1 (centres undefined)	7	4	?	?	-12%	-4	5%	?
COc1ccccc1CNC(=O)CCn1c(=O)c2ccccc2n(CC(=O)Nc2cc(Cl)ccc2C)c1=O	/	/	-1%	9%	/	/	/	/
O=S1(=O)NCC23CCC(CC21)O3 (centres undefined)	/	/	-5%	/	/	/	/	/
COc1ccc(CNc2ncnc3ccc(-c4ccccc4CN(C)C)cc23)c(OC)c1	/	/	-11%	/	/	/	/	/
COc1cc(OC)c(OC)cc1CN1CCN(c2ccccc2OC)CC1	-26	-3	4%	1%	-3%	/	/	/
COc1cccc(N=NC2C(=O)N(C(N)=S)N=C2C)c1 (centres undefined)	5	-1	/	?	-1%	2	2%	-8%
C=C(C)C(=O)OCCOC(=O)C(=C)C	/	/	-3%	/	/	/	/	/
CC(=O)Nc1cccc(-n2cc3c(c2-c2ccccc2Cl)c(=O)n(C)c(=O)n3C)c1	/	/	-17%	?	/	0	0%	40µM*
O=C(NC1CCCC1)C(c1cccs1)N(C(=O)c1ccno1)c1ccccc1 (centres undefined)	-34	-19	-6%	-3%	-1%	/	/	/
CCOC(=O)c1ccc(N2C(=O)c3n[nH]c(-c4ccco4)c3C2c2cccc(OC)c2)cc1 (centres undefined)	/	/	-13%	?	/	-1	0%	?
Cc1cccc(N(C(=O)c2snc(C(N)=O)c2N)C(C(=O)NC2CCCC2)c2ccco2)c1 (centres undefined)	-13	1	-12%	?	i	-11	-1%	35µM*
CC(=O)N1CCc2c(sc3c2c(=O)n(-c2ccccc2)c(=O)n3Cc2cccc(C(F)(F)F)c2)C1	/	/	?	22µM*	/	-12	7.9µM*	11µM*
COc1cc(OC)c(CN2CCC(CO)(CCOc3ccccc3)CC2)c(OC)c1	/	-105*	-11%	0%	1%	/	/	/
CCc1cccc(C)c1Nc1c(-c2ccc(N(C)C)cc2)nc2cnccn12	/	/	-12%	32µM*	/	-9	-7%	16µM*
CCOc1ccccc1-n1ccnc(NCc2ccc(F)cc2)c1=O	/	/	-7%	4%	/	/	/	/
COc1ccc(-c2[nH]c(-c3cccc(OC)c3)nc2SCC(=O)NCc2ccco2)cc1	-105*	-11	0%	12%	-14%	/	/	/
COc1ccccc1-c1noc(CSc2nnc(Cc3ccccc3)n2-c2ccc(C)c(C)c2)n1	/	/	28%	?	/	-4	5%	?
SMILES	KCNH2 3.1 block	KCNH2 WT inh	Anesthetic bind	mIDH1 inhibitor	S-ASM inh	IDH1 autofl	IDH1 WT	IDH1 R132H conf
COc1ccc(NC(=O)C2=C(C)Nc3nc(CCCO)nn3C2c2ccc(O)cc2)cc1 (centres undefined)	/	/	5%	0%	/	/	/	/
N#Cc1cc2c(OCC(O)CN3CCN(C(c4ccccc4)c4ccccc4)CC3)cccc2[nH]1 (centres undefined)	/	/	0%	/	/	/	/	/
c1ccc(N(c2ccccc2)c2nc(-n3ccnc3)nc(-n3ccnc3)n2)cc1	-8	6	-16%	?	-24%	2	-3%	25µM*
COc1ccc(S(=O)(=O)N(C)CC(=O)N2CCCCCC2)cc1	7	-18	-13%	-1%	7%	/	/	/
CCOC(=O)c1ccc(N2C(=O)c3n[nH]c(-c4ccco4)c3C2c2cccc(O)c2)cc1 (centres undefined)	/	/	-17%	?	/	0	-11%	35µM*
Cc1csc(NC(=O)CCCC(=O)O)c1-c1nc2ccccc2s1	5	-4	-3%	?	2%	-2	8%	25µM*
